# Unmarked numbers belong to inactive results. Results filed as inconclusive are left out. The source made the active and inactive calls. Unless noted, calls follow the shape of the dose curve; as a rule, active = well fitted curve in either direction with a large enough effect (not every such curve was filed as active); inconclusive = small, poorly fitted or top-dose-only effect, or another doubt; inactive = flat fitted curve, though single readings scatter.
# How the values were obtained:
# [1] = biological target: Lysosomal acid glucosylceramidase (Homo sapiens) (UniProt P04062); test: Glucocerebrosidase-p2 (AID 348; in the data active = potency below about 10 µM; also: potency is read from the fitted curve at half-maximal effect); conditions: purified GBA, blue fluorogenic substrate, 40 min
# Chain of Lysosomal acid glucosylceramidase (Homo sapiens) (P04062 whole entry, looked up): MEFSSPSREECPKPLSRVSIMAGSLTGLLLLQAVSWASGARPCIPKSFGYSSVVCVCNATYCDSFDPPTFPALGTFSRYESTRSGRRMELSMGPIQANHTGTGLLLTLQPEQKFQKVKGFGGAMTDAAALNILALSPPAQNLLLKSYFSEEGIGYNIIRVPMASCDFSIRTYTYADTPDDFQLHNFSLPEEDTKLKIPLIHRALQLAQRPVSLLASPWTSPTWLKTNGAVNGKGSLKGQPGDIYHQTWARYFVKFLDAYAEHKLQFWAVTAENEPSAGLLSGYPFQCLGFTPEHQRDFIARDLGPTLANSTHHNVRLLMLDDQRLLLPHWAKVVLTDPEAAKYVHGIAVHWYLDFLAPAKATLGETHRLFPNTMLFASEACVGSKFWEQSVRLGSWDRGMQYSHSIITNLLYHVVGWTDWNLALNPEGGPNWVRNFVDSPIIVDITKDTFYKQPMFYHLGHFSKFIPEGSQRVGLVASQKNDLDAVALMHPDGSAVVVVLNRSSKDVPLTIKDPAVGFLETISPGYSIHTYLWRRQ
# Outline: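 Compounds titrated from 0.6 nM upwards against 0.2 nM enzyme in pH 5.9 citric acid/KH2PO4, taurocholate, tween-20; blue fluorogenic substrate 80 uM, 40 min room temperature, stopped and read Ex 365/Em 440 for AC50.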
# [2] = AP1 Signaling Pathway (AID 357); conditions: ME-180 AP-1-bla reporter, EGF-induced, beta-lactamase ratio, 5 h; at 7.69 µM (top of the series) unless noted;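 also: ME-180 reporter cells stimulated with EGF at its EC50 level; % is scaled to controls: 0 for no effect and ±100 for the full control effect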
# Outline: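 In this screen, ME-180 cells in Opti-MEM with 0.5% dialyzed FBS received EC50 EGF and compound titrations for 5 h. AP-1 reporter beta-lactamase was detected via CCF4 ratio, giving AC50 for positive and negative modulators.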
# [3] = biological target: Cytochrome P450 1A2 (Homo sapiens) (UniProt P05177); test: p450-cyp1a2 (AID 410; calls by dose curve; also: potency is read from the fitted curve at half-maximal effect); conditions: recombinant CYP1A2, luciferin-ME demethylation, luminescence; series mostly up to 57 µM
# Chain of Cytochrome P450 1A2 (Homo sapiens) (P05177 whole entry, looked up): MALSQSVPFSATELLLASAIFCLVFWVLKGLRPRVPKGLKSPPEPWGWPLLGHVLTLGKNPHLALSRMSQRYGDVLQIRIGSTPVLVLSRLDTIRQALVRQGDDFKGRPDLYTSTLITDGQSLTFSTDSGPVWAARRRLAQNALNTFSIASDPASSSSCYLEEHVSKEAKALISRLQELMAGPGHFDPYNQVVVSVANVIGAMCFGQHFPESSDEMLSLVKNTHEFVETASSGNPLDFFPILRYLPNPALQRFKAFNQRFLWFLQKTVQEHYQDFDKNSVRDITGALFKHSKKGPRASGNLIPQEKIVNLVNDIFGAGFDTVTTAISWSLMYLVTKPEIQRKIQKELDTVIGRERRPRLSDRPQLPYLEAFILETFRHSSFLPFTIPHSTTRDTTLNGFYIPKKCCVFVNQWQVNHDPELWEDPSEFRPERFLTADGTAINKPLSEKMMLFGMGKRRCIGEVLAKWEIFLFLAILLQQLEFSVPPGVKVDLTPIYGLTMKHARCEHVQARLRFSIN
# Outline: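 Human CYP1A2 (20nM) demethylated Luciferin-ME at its Km (100uM) in 100mM KPO4. After 10 min compound preincubation, NADPH regeneration ran the reaction 60 min at room temperature. Luciferin was read by luminescence, normalized to 57 uM furafylline.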
# [4] = biological target: Glucocorticoid receptor (Homo sapiens) (UniProt P04150); test: GR-GFP Redistribution (AID 450;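 active = compounds whose dose series gives a full or clear partial fitted curve of increased nuclear translocation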; also: potency is read from the fitted curve at half-maximal effect); conditions: U2OS GR-GFP nuclear translocation, laser cytometry, 2 h
# Chain of Glucocorticoid receptor (Homo sapiens) (P04150 whole entry, looked up, the tested form may be a part): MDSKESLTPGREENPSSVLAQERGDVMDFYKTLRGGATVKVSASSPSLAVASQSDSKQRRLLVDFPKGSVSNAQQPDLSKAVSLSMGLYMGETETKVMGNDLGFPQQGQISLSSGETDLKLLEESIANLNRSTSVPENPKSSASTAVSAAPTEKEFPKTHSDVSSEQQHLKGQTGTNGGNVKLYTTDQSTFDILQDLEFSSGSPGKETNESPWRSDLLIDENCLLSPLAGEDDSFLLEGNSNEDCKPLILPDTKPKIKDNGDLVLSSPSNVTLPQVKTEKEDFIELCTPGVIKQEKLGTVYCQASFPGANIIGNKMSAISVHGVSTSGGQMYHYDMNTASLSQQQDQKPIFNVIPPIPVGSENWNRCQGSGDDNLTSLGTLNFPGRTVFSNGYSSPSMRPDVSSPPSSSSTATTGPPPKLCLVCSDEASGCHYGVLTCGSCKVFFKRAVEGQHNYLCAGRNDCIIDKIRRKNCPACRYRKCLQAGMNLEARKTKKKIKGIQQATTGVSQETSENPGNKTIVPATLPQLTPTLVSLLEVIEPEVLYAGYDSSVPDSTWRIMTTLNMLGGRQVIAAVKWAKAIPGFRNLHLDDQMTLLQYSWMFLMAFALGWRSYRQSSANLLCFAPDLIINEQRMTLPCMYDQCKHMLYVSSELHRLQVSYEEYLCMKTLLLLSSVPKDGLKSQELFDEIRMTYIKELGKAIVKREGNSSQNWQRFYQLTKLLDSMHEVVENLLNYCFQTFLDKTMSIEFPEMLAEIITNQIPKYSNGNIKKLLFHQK
# [5] = biological target: Glucocorticoid receptor (Homo sapiens) (UniProt P04150); test: GR-EFC Redistribution (AID 451; calls by dose curve; also: potency is read from the fitted curve at half-maximal effect); conditions: CHO-K1 GR-EFC translocation, beta-gal luminescence, 2 h
# Outline: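 CHO-K1 cells expressing nuclear EA and GR-ED fragments of b-gal; compounds titrated up to 46 uM final, 2 h at 37 C. GR nuclear translocation read as complemented b-gal luminescence after 1 h RT detection.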
# [6] = biological target: Mitogen-activated protein kinase 10 (Mus musculus) (UniProt Q61831); test: JNK3 AlphaScreen Assay (AID 530); conditions: JNK3 lysate, c-Jun phosphorylation; series mostly up to 57.1 µM;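 also: kinase came from lysate of stimulated human HepG2 cells; signal reports phosphorylation of biotinylated GST-cJun 1-79 at Ser73 with 10 µM ATP; % is scaled to controls: 0 for no effect and ±100 for the full control effect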
# Outline: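 qHTS format: compounds tested as titrations against IL-1beta/TNF-alpha-activated HepG2 lysate JNK3 with biotin-GST-cJun substrate and 10 uM ATP at room temperature. Loss of anti-phospho-cJun AlphaScreen signal indicates inhibition.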
# [7] = biological target: 3',5'-cyclic-AMP phosphodiesterase 4B (Homo sapiens) (UniProt Q07343); test: qHTS Assay for Inhibitors of PDE-IV (AID 607; active = well fitted activation curve with a large enough effect in the main read-out, with a control signal flat, not every such curve was filed as active; also: % of control where 0% means no effect); conditions: HEK293 ACTOne CNG channel cells, membrane potential fluorescence; series mostly up to 22.9 µM
# Chain of 3',5'-cyclic-AMP phosphodiesterase 4B (Homo sapiens) (Q07343 whole entry, looked up): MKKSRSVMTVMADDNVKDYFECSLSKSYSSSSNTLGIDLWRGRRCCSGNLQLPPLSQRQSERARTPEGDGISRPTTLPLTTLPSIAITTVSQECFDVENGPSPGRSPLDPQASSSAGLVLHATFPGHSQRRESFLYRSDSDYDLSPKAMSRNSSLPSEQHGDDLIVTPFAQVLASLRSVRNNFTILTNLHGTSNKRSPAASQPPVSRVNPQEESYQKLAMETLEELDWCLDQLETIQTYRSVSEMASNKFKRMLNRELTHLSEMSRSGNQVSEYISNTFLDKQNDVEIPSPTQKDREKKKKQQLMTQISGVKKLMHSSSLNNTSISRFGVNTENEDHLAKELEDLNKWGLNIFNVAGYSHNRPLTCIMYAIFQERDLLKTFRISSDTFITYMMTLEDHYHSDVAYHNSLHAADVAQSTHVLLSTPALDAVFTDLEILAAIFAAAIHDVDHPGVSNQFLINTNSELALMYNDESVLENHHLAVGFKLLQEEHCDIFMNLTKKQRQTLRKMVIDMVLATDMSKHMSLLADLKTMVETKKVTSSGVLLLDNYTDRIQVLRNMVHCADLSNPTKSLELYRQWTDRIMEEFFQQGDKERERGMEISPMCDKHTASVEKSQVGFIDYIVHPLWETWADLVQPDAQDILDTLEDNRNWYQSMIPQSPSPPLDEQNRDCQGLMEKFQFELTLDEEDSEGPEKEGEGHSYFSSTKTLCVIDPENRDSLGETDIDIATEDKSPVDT
# Outline: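 The readout is membrane depolarisation from a cAMP-sensing CNG channel, detected with a potential dye at ex 535/em 590. Cells were HEK293-derived (endogenous PDE-IV) at 1000 cells/well, titrated up to 22.9 uM final.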
# [8] = biological target: Cytochrome P450 3A4 (Homo sapiens) (UniProt P08684); test: qHTS Assay for Activators of Cytochrome P450 3A4 (AID 885; active = well fitted curve in the direction sought with a large enough effect; an effect the other way counts as inactive or inconclusive; also: nearly all actives have a fitted effect of over 65% in size); conditions: recombinant CYP3A4, Luciferin-PPXE luminescence, 60 min; series mostly up to 57.1 µM
# Chain of Cytochrome P450 3A4 (Homo sapiens) (P08684 whole entry, looked up): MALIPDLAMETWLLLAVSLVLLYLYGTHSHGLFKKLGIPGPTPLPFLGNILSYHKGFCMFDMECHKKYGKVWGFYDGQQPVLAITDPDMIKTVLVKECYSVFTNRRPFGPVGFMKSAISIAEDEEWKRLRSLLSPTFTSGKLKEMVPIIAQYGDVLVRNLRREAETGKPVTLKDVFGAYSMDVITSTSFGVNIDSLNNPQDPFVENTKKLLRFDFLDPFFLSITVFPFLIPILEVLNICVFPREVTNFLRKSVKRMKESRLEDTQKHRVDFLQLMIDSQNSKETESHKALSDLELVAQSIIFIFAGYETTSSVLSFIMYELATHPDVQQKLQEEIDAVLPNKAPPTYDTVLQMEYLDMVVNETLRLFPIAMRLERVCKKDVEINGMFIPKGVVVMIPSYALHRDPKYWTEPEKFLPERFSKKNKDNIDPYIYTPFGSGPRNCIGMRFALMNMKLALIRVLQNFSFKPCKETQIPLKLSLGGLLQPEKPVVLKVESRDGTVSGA
# Outline: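 Steps: enzyme/substrate mix dispensed; compound added, 10 min RT; NADPH regeneration solution added, 60 min RT; luciferin detection buffer stops reaction; 20 min later luminescence measured.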
# [9] = Confirmation and Secondary Assay for Modulators of Hemoglobin Beta Chain Splicing at IVS2 705 locus (AID 930; active = well fitted curve in the direction sought with a large enough effect; an effect the other way counts as inactive or inconclusive;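 also: HeLa cells stably expressing the EGFP-705 splicing reporter; GFP fluorescence per well restored by corrected splicing of the IVS2-705 intron in EGFP; % of control where 0% means no effect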); conditions: HeLa EGFP-705 splicing reporter, GFP fluorescence, 48 h; series mostly up to 38.3 µM
# Outline: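 HeLa EGFP-705 reporter; 500 cells/well, o/n 37C 5% CO2; cpd 2 d; 488 ex/500-520 em laser scan; total peak GFP intensity/well. Ref: 500 nM […] antisense PNA.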
# [10] = Primary qHTS for small molecule stabilizers of the endoplasmic reticulum resident proteome: Secreted ER Calcium Modulated Protein (SERCaMP) assay (AID 1508630; active = well fitted curve in the direction sought with a large enough effect; an effect the other way counts as inactive or inconclusive; also: % is scaled to controls: 0 for no effect and ±100 for the full control effect); conditions: SH-SY5Y GLuc-SERCaMP (Gaussia luciferase released on ER calcium loss) secretion, thapsigargin, luminescence; series mostly up to 38.4 µM
# Outline: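 GLuc-SERCaMP-expressing SH-SY5Y cells, pretreated 16 h with compound, are challenged with thapsigargin to empty ER calcium stores; after 4 h, coelenterazine is added directly to the medium and luminescence is imaged.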
# [11] = NFAT Signaling Pathway (AID 444); conditions: Jurkat NFAT-bla M1, carbachol, beta-lactamase ratio, 5 h; at 7.69 µM (top of the series) unless noted;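 also: carbachol stimulus at about its EC50 of 1 µM final; % is scaled to controls: 0 for no effect and ±100 for the full control effect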
# Outline: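 Jurkat cells with NFAT-driven β-lactamase reporter and co-expressed M1 receptor, stimulated with carbachol (final 1 uM, ~EC50), compound titration, 5 h at 37 °C. CCF4 loaded 1 h at RT; 460/530 nm ratio gave %activity and AC50.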
# [12] = Stat Signaling Pathway (AID 446); conditions: ME-180 SIE beta-lactamase reporter, IL-6 stimulated, 5 h; at 7.69 µM (top of the series) unless noted
# Outline: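 Screening format detects activators and inhibitors alike: ME-180 SIE-bla cells stimulated at 40 pM IL-6 for 5 hrs with compound, then dual-emission beta-lactamase read at 405 nm excitation.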
# [13] = biological target: Cytochrome P450 2C9 (Homo sapiens) (UniProt P11712); test: qHTS Assay for Inhibitors and Substrates of Cytochrome P450 2C9 (AID 883; active = well fitted curve in the direction sought with a large enough effect; an effect the other way counts as inactive or inconclusive; also: potency is read from the fitted curve at half-maximal effect; nearly all actives have a fitted effect of over 60% in size); conditions: recombinant CYP2C9, luciferin-H luminescence, 60 min; series mostly up to 57.1 µM
# Chain of Cytochrome P450 2C9 (Homo sapiens) (P11712 whole entry, looked up): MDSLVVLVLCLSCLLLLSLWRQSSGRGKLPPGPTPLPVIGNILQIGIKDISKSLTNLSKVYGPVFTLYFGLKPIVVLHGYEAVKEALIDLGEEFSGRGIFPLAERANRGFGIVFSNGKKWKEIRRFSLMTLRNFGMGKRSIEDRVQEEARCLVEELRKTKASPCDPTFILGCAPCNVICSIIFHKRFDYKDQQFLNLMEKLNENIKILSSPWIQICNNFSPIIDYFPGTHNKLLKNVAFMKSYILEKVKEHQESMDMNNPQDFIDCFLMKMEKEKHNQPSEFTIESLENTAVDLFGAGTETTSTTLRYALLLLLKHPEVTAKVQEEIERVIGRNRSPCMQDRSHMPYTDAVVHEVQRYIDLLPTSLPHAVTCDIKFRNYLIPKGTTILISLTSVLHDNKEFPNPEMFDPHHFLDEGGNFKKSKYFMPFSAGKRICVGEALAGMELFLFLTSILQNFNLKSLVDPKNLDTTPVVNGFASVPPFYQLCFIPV
# Outline: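 Human CYP2C9 (10nM) with Luciferin-H at 100uM (its KM) in 25mM KPO4; compound preincubated 10 min at 37C, then NADPH regeneration for 60 min at 37C. Luciferin read by luminescence after detection reagent; normalized to 57uM sulphaphenazole as full inhibition.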
# [14] = biological target: Cytochrome P450 3A4 (Homo sapiens) (UniProt P08684); test: qHTS Assay for Inhibitors and Substrates of Cytochrome P450 3A4 (AID 884; active = well fitted curve in the direction sought with a large enough effect; an effect the other way counts as inactive or inconclusive; also: potency is read from the fitted curve at half-maximal effect; nearly all actives have a fitted effect of over 50% in size); conditions: recombinant CYP3A4, Luciferin-PPXE luminescence; series mostly up to 57.1 µM
# Outline: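 20 nM human CYP3A4 with 25 uM Luciferin-PPXE (at KM) in 200 mM KPO4, preincubated 10 min with compound; NADPH regeneration started a 60 min RT reaction. Luciferin detected by luminescence, normalized to 57 uM ketoconazole as full inhibition.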
# [15] = biological target: Cytochrome P450 2C19 (Homo sapiens) (UniProt P33261); test: qHTS Assay for Inhibitors and Substrates of Cytochrome P450 2C19 (AID 899; active = well fitted curve in the direction sought with a large enough effect; an effect the other way counts as inactive or inconclusive; also: potency is read from the fitted curve at half-maximal effect; nearly all actives have a fitted effect of over 60% in size); conditions: recombinant CYP2C19, luciferin-H EGE luminescence; series mostly up to 57.1 µM
# Chain of Cytochrome P450 2C19 (Homo sapiens) (P33261 whole entry, looked up): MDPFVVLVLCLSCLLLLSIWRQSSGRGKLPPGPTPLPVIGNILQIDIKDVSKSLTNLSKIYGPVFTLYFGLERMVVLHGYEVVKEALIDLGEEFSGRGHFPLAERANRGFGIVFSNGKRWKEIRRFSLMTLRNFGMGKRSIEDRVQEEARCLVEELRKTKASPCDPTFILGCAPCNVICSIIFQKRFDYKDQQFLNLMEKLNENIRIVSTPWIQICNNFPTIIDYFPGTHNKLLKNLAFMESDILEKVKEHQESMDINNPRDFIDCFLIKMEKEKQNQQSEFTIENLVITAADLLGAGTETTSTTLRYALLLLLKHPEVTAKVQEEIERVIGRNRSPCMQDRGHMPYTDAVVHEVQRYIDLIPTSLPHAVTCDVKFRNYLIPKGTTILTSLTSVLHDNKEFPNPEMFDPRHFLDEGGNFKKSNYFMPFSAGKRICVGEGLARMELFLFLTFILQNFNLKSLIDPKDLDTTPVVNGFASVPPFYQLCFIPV
# Outline: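 5 nM human CYP2C19 with 10uM Luciferin-H EGE (at KM) in 50mM KPO4, compound preincubated 10 min at 37C, then NADPH regeneration for 60 min at 37C. Luciferin read by luminescence after detection reagent; normalized to 57uM ketoconazole as full inhibition.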
# [16] = qHTS Assay for Identification of Small Molecule Agonists for Hypoxia Response Element Signaling Pathway (AID 914; active = well fitted activation curve with a large enough effect in the signal ratio, with a control signal flat, not every such curve was filed as active; the % refers to the signal ratio; also: potency is read from the fitted curve at half-maximal effect); conditions: ME-180 (cervical carcinoma) HRE-bla reporter, beta-lactamase ratio, CoCl2, 17 h; activation: hits give high values
# Outline: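 Read-out: CCF4 FRET ratio of 460nm to 530nm emission (excitation 405nm) after 2.5 hours at room temperature, taken from HRE-bla ME-180 cells that had been exposed to compound and EC50 CoCl2 for 17 hours.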
SMILES,Potency [1],"activity change, negative = inhibition [2]",Potency [3],Potency [4] [µM],Potency [5] [µM],Potency [6],Potency [7],Potency [8],outcome [9],outcome [10],"activity change, negative = inhibition [11]","activity, negative = inhibition [12]",Potency [13],Potency [14],Potency [15],Potency [16]
CN(C)c1ccc(-c2nc(NC3CCNCC3)c3ccccc3n2)cc1,7.09 µM (active),4.91%,15.8 µM (active),> 46,> 46,inactive,inactive,inactive,inactive,inactive,,,,,,
COc1ncc2nc(-c3ccc(F)cc3)c(=O)n(CCC#N)c2n1,> 11.4 µM,13.2%,,> 9.22,> 46,inactive,inactive,,,inactive,-5.63%,-0.246%,,,,
O=c1c(-c2ccc(F)c(F)c2)nc2cncnc2n1Cc1ccccc1,> 11.4 µM,-0.964%,,> 9.22,> 46,inactive,,,,inactive,-10.8%,3.53%,,,,
O=c1c(-c2ccc(F)cc2)nc2cnc(Nc3ccccc3)nc2n1C1CC1,> 11.4 µM,-14%,,> 9.22,> 46,inactive,inactive,,,inactive,-2.3%,-3.65%,,,,
COc1ncc2nc(CCc3ccccc3)c(=O)n(Cc3ccc(F)cc3)c2n1,> 11.4 µM,-3.95%,,> 9.22,> 46,inactive,,,,inactive,-13.1%,2.49%,,,,
COc1cccc(Cn2c(=O)c(-c3cc(F)cc(F)c3)nc3cnc(OC)nc32)c1,> 11.4 µM,-16.9%,,> 9.22,> 46,inactive,inactive,,,inactive,-18.1%,-4.81%,,,,
COc1cccc(Cn2c(=O)c(C)nc3cnc(N4CCOCC4)nc32)c1,> 11.4 µM,-24.9%,,> 9.22,> 46,inactive,,,,inactive,2.68%,-1.29%,,,,
COCCn1c(=O)c(-c2ccc(Cl)cc2)nc2cnc(Oc3ccc(OC)cc3)nc21,> 11.4 µM,-18.1%,,> 9.22,> 46,inactive,inactive,,,inactive,-1.47%,-2.62%,,,,
COc1ncc2nc(C)c(=O)n(Cc3cccs3)c2n1,> 11.4 µM,-2.91%,,> 9.22,> 46,inactive,inactive,,,inactive,-7.05%,-7.75%,,,,
COCCn1c(=O)c(C)nc2cnc(OCc3ccccc3)nc21,> 11.4 µM,-16.6%,,> 9.22,> 46,inactive,inactive,,,inactive,-3.44%,-9.48%,,,,
COc1ccc(-n2c(=O)c(-c3ccc(F)cc3)nc3cnc(OC)nc32)cc1,> 11.4 µM,-6.43%,,> 9.22,> 46,inactive,inactive,inactive,,inactive,8.51%,-13.4%,,,,
COc1ccccc1CCn1c(=O)c(C)nc2cncnc21,> 11.4 µM,-13.2%,,> 9.22,> 46,inactive,inactive,,,inactive,6.15%,-13.1%,,,,
COc1ccc(Oc2ncc3ncc(=O)n(Cc4cccc(OC)c4)c3n2)cc1,> 11.4 µM,-25.4%,,> 9.22,> 46,inactive,inactive,,,inactive,-6.25%,-3%,,,,
COc1ncc2nc(-c3ccc(Cl)cc3)c(=O)n(CCc3ccccc3)c2n1,> 11.4 µM,-3.59%,,> 9.22,> 46,inactive,inactive,,,inactive,-9.46%,1.11%,,,,
COCCn1c(=O)c(-c2ccc(OC)cc2)nc2cnc(Oc3ccc(OC)cc3)nc21,> 11.4 µM,-20.1%,,> 9.22,> 46,inactive,inactive,,,inactive,18%,-7.21%,,,,
COc1ccc(-c2nc3cnc(OC)nc3n(C3CC3)c2=O)cc1,> 11.4 µM,-14.2%,,> 9.22,> 46,inactive,inactive,inactive,,inactive,-0.173%,2.68%,,,,
N#Cc1ccc(CN2CC[C@@]3(CCCN(C(=O)c4ccco4)C3)C2)cc1,> 11.4 µM,0.694%,,,> 46,inactive,inactive,,,inactive,-6.92%,12.6%,,,,
O=S(=O)(c1ccccc1)N1CCC2(CCCN(c3ccccc3)C2)CC1,> 11.4 µM,17.4%,,,> 46,inactive,inactive,inactive,,inactive,-15.8%,7.82%,1.26 µM (active),3.98 µM (active),1.58 µM (active),
COc1ccc(C(=O)N2CCC3(CCCN(C(=O)NC(C)C)C3)CC2)cc1,> 11.4 µM,-3.27%,,,> 46,inactive,inactive,,,inactive,2.69%,0.47%,,,,
CS(=O)(=O)N1CCC2(CCCN(Cc3cc(C(F)(F)F)cc(C(F)(F)F)c3)C2)CC1,> 11.4 µM,20%,,,> 46,inactive,inactive,,,inactive,-14.4%,5.1%,,,,
O=c1c(-c2cccc(Cl)c2)nc2cncnc2n1Cc1ccc(F)cc1,> 11.4 µM,-7.68%,,> 9.22,> 46,inactive,,inactive,,inactive,-0.975%,-5.55%,,,,
COc1cccc(Cn2c(=O)c(-c3cccc(Cl)c3)nc3cncnc32)c1,> 11.4 µM,-20.4%,,> 9.22,> 46,,inactive,,,inactive,-10.8%,-8.57%,,,,
COc1ccc(C(=O)N2CCC[C@@]3(CCN(Cc4ccccc4OC)C3)C2)cc1,> 11.4 µM,11.7%,,,> 46,inactive,inactive,,,inactive,-18.6%,5.47%,,,,
COC(=O)N1CCC[C@@]2(CCN(Cc3nccs3)C2)C1,> 11.4 µM,1.72%,,,> 46,inactive,inactive,,,inactive,14.9%,-4.13%,,,,
O=C(Nc1cccc(F)c1)N1CCCC2(CCN(C(=O)c3csnn3)CC2)C1,> 11.4 µM,-12.3%,,,> 46,inactive,inactive,,,inactive,-19.5%,-9.38%,,,,
O=C(c1ccco1)N1CCC2(CCCN(c3ncccn3)C2)CC1,> 11.4 µM,3.88%,,,> 46,inactive,inactive,,,inactive,-1.96%,-7%,,,,
O=C(Nc1cccc(F)c1)N1CCC2(CC1)CCN(C(=O)c1cccc(F)c1)CC2,> 11.4 µM,-7.86%,,,> 46,inactive,inactive,,,inactive,3.68%,-6.46%,,,,
COc1cccc(Cn2c(=O)c(-c3ccc(Cl)cc3)nc3cnc(N(C)C)nc32)c1,> 11.4 µM,122% [activator] (active),,> 9.22,> 46,inactive,inactive,,,inactive,154% [activator] (active),215% [activator] (active),,,,0.316 µM (active)
COc1ccc(C(=O)N2CCC3(CCCN(c4ccccn4)C3)CC2)cc1,> 11.4 µM,-4.8%,,,> 46,inactive,inactive,,,inactive,-8.78%,-3.02%,,,,

# — PubChem BioAssay (NCATS)
